In assay [1] the target is Cellular tumor antigen p53 (Homo sapiens) (UniProt P04637). Description: Primary qHTS for small molecule compounds that upregulate eGFP-tagged delta133p53alpha (in N-terminal) cells. (AID 2060322). Further: nearly all actives have a fitted effect of over 75% in size. Further: potency means the concentration at half of the fitted maximal effect.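 On activation: 0% = DMSO vehicle and 100% = reference activator.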 The following applies: NCI-H358 eGFP-delta133p53alpha fluorescence, 24 h; activation: stronger effect = higher value. In outline:
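NCI-H358 cells pre-induced 24 h with 10 ng/ml doxycycline to express N-terminal eGFP-delta133p53alpha, then dosed 24 h at 37C without doxycycline; fixed, Hoechst-stained, GFP intensity by laser scanning cytometry, normalized to DMSO (0%) and 57.5 uM 5-azacytidine (100%).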

Assay [2] concerns the target Aldehyde dehydrogenase, mitochondrial (Homo sapiens) (UniProt P05091). Description: qHTS for Inhibitors of the Aldehyde Dehydrogenase Family (ALDH2) Primary screen (AID 2061308).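 Further: plate controls were vehicle for no effect and reference inhibitor for full effect; nearly all actives have a fitted effect of over 55% in size.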 As to conditions: ALDH2 enzyme inhibition qHTS, 1536-well; series mostly up to 56 µM.
Assay [3] has as its target Retinaldehyde dehydrogenase 3 (Homo sapiens) (UniProt P47895). Description: qHTS for Inhibitors of the Aldehyde Dehydrogenase Family (ALDH1A3) Primary screen (AID 2061315).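 Further: plate controls were DMSO vehicle for no effect and reference inhibitor for full effect.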 The following applies: ALDH inhibition qHTS; series mostly up to 56 µM.

The record followed here is PubChem BioAssay (NCATS).

Results filed as inconclusive are left out. Values without a mark were called inactive. Calls of active or inactive are those of the source. The call rests on the fitted dose curve; in most records, active means well fitted curve in the direction sought with a large enough effect; inconclusive means small, poorly fitted or top-dose-only effect, or another doubt; inactive means no such curve, though single readings can be large; an effect the other way counts as inactive or inconclusive.

Cellular tumor antigen p53 (Homo sapiens), sequence (P04637 whole entry, looked up): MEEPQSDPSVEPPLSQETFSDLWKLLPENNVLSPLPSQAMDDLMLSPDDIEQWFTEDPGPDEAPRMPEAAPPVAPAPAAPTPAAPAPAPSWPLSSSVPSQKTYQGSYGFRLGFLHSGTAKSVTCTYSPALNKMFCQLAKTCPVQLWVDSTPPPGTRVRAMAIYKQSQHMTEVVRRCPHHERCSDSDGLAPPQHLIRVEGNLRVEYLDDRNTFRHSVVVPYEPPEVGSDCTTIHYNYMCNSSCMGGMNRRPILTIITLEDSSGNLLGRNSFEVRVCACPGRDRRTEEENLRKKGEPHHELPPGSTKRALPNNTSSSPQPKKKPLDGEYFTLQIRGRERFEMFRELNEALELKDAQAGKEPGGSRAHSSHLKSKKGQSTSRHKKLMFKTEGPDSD

Consider `CC(=O)NCc1cccc(OC[C@@H](O)CNCCc2ccc(NS(=O)(=O)c3ccccc3)cc2)c1`, for which the activation in assay [1] is 8.93%. Moreover, the Potency entry in assay [2] and in assay [3] was “inactive” throughout.

Take `COc1cc(O)cc(/C=C/c2ccc(O[C@@H]3O[C@H](CO)[C@@H](O)[C@H](O)[C@H]3O)cc2)c1`: the activation in assay [1] is -11.6%. The Potency entry in assay [2] and in assay [3] was “inactive” in each case.

`COc1cc(/C=C/C(=O)OC2CC(OC(C)=O)C(OC(C)=O)C3C2CCC2C(=O)OC(c4ccoc4)CC23C)ccc1O[C@@H]1O[C@H](CO)[C@@H](O)[C@H](O)[C@H]1O` (stereo partly drawn): in assay [1], the activation is -16%. Moreover, the Potency entry in assay [2] and in assay [3] was “inactive” each time.

Take `C=C1C(=O)OC2/C=C(\C)CC3C=C(CC/C=C(\C)CCC12)C(=O)O3` (stereo not drawn): in assay [1], the Potency was 6.59 µM (active). Further, the Potency entry in assay [2] and in assay [3] was “inactive” throughout.

With `CC1=CC(=O)[C@]2(O[C@@H]3O[C@@H](C)[C@H](O)[C@@H](O)[C@H]3OC(=O)/C=C/c3ccccc3)C=CO[C@@H](O[C@@H]3O[C@H](CO)[C@@H](O)[C@H](O)[C@H]3O)[C@H]12`, in assay [1], the activation is 3.05%. The Potency entry in assay [2] and in assay [3] was “inactive” in each case.

`COC(=O)[C@H](Cc1ccc([N+](=O)[O-])cc1)NC(=O)c1cccc2ccccc12`: the activation in assay [1] is 11.5%. For the same compound, the Potency result in assay [2] and in assay [3] was “inactive” throughout.

For `O=[N+]([O-])c1cccc2[nH]c(CNc3nc(N4CCOCC4)nc4c3ncn4-c3ccsc3)nc12`, in assay [1], the Potency was 0.301 µM (active). Further, the Potency result in assay [2] and in assay [3] was “inactive” throughout.

In the case of `C[C@@H](CC[C@@H]1[C@@]2(C)CCCC(C)(C)C2CC[C@@]1(C)O)CC(=O)O` (stereo partly drawn), the activation in assay [1] was -12.2%. Moreover, the Potency result in assay [2] and in assay [3] was “inactive” each time.

Turning to `CC1=C(CCC(C)CC(=O)O)[C@@]2(C)CCCC(C)(C)C2CC1=O` (stereo partly drawn), the activation in assay [1] was -29.5%. Also, the Potency entry in assay [2] and in assay [3] was “inactive” each time.

`O=C1[C@H](O[C@@H]2O[C@H](CO)[C@@H](O)[C@H](O)[C@H]2O)Oc2ccccc2N1O`: in assay [1], the activation was 14.3%. Moreover, the Potency entry in assay [2] and in assay [3] was “inactive” each time.

Consider `O=C(OCc1cccc(O)c1O[C@@H]1O[C@H](CO)[C@@H](O)[C@H](O)[C@H]1O)C1(O)C(=O)C2C=CC1C1C=CC(=O)C(O)(C(=O)OCc3cccc(O)c3O[C@@H]3O[C@H](CO)[C@@H](O)[C@H](O)[C@H]3O)C21` (stereo partly drawn), for which the activation in assay [1] was -29.8%. Besides, the Potency entry in assay [2] and in assay [3] was “inactive” throughout.

Turning to `CC(=O)N[C@H]1[C@H](O[C@H]2CC[C@@]3(C)C(CC[C@]4(C)C3CC=C3[C@@H]5CC(C)(C)CC[C@]5(C(=O)OC5OCC(O)C(O)C5O)CC[C@]34C)C2(C)C)O[C@H](COC2OC(C)C(O)C(OC3OC(C)C(O)C(O)C3O)C2O)[C@@H](O)[C@@H]1O` (stereo partly drawn), the activation in assay [1] was -26%. Besides, the Potency entry in assay [2] and in assay [3] was “inactive” each time.

For the compound `O=C1NC(Cc2c[nH]c3ccccc23)C(=O)NC1Cc1c[nH]c2ccccc12` (stereo not drawn), the activation in assay [1] was 14.5%. The Potency entry in assay [2] and in assay [3] was “inactive” each time.

Turning to `CCOC(=O)c1c(C)nn(-c2cccc([N+](=O)[O-])c2)c1C`, the activation in assay [1] was -9.67%. Also, the Potency entry in assay [2] and in assay [3] was “inactive” throughout.

Take `CO[C@H]1C[C@@H]2CC[C@@H](C)[C@@](O)(O2)C(=O)C(=O)N2CCCC[C@H]2C(=O)O[C@H]([C@H](C)C[C@H]2CC[C@@H](OP(C)(C)=O)[C@H](OC)C2)CC(=O)[C@H](C)/C=C(\C)[C@@H](O)[C@@H](OC)C(=O)[C@H](C)C[C@H](C)/C=C/C=C/C=C/1C`: the activation in assay [1] is 11%. The Potency result in assay [2] and in assay [3] was “inactive” each time.

In the case of `COC1=CC(=O)CC(C)C12Oc1cc(OC)cc(O)c1C2=O` (stereo not drawn), the activation in assay [1] is 16.8%. For the same compound, the Potency result in assay [2] and in assay [3] was “inactive” in each case.

Take `COc1cc(C)c(C(=O)Oc2cc(C)c(C(=O)Oc3cc(C)c(C(=O)NC(C)C(=O)O)c(O)c3)c(O[C@@H]3O[C@H](CO)[C@@H](O)[C@H](O)[C@H]3OC(C)=O)c2)c(OC)c1` (stereo partly drawn): in assay [1], the activation was -7.63%. Also, the Potency entry in assay [2] and in assay [3] was “inactive” throughout.

Consider `C[C@@]12C[C@]3(O)O[C@H](O1)[C@]1(COC(=O)c4ccccc4)[C@H]3C[C@@]12O[C@@H]1O[C@H](COC(=O)c2ccccc2)[C@@H](O)[C@H](O)[C@H]1O`, for which the activation in assay [1] was -5.34%. Moreover, the Potency entry in assay [2] and in assay [3] was “inactive” each time.

In the case of `COc1cc(O)c2c(c1)C1(OC2=O)C(C)=CC(=O)C1O` (stereo not drawn), the activation in assay [1] is -16%. Moreover, the Potency result in assay [2] and in assay [3] was “inactive” each time.

On to `CCC1OC(=O)C(C)CC(C)C(=O)/C(C)=C/C(C)C(=O)/C=C/C1(C)O` (stereo not drawn), for which the activation in assay [1] is 3.05%. Also, the Potency result in assay [2] and in assay [3] was “inactive” each time.

Consider `CC1(CO)CC(O)C2(C)CCC3(C)C(=CCC4C5(C=O)CCC(OC6OC(C(=O)O)C(O)C(O)C6OC6OC(C(=O)O)C(O)C(O)C6O)C(C)(C)C5CCC43C)C2C1` (stereo not drawn), for which the activation in assay [1] is -10.7%. Besides, the Potency result in assay [2] and in assay [3] was “inactive” throughout.
